From PubChem BioAssay
Activity calls are given as the source filed them.

Columns and labels:
[1] = tested on: Plasmodium falciparum Sir2 (PF13_0152, Sir2A); experiment: pfSir2 binders on small-molecule microarrays, primary screen, biochemical, small-molecule microarray, 635 nm fluorescence (AID 1098); conditions: small-molecule microarray binding, fluorescence 635 nm; higher = more signal;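 also: score merges spot fluorescence intensity with its signal-to-noise ratio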
[2] = small-molecule microarray binders of probe aDKK1, primary screen, biochemical, biotinylated probe, 635/667 nm fluorescence (AID 1099); conditions: higher = more signal;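 also: score merges 667nm spot fluorescence with signal to noise across triplicate slides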
[3] = small-molecule microarray binders of probe aCHRDL2, primary screen, biochemical, biotinylated probe, 635/667 nm fluorescence (AID 1100); conditions: higher = more signal
[4] = splicing luciferase reporter signal modulators, primary screen, spliceosome inhibition project, cell-based, HEK293, splice +/- reporter (AID 1101); conditions: luminescence, 24 h, higher = more signal, called active from +8 up or from −8 down;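 also: HEK293 cells carrying a splicing-competent luciferase reporter gene; test concentration not given here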
[5] = target: Fibroblast growth factor 10 (Homo sapiens) (UniProt O15520); experiment: FGF10 binders on small-molecule microarrays, primary screen, biochemical, small-molecule microarray, 635 nm fluorescence (AID 1102); conditions: FGF10 binding, fluorescence 635 nm, higher = more signal
[6] = tested on: glycogen synthase kinase-3 (GSK3A per assay name; protocol says GSK3B); experiment: GSK3 binders on small-molecule microarrays, primary screen, biochemical, small-molecule microarray, 635 nm fluorescence, GSK3A (AID 1103); conditions: small-molecule microarray binding, fluorescence 635 nm; higher = more signal; also: the record names both GSK3A and GSK3B
[7] = target: Epidermal growth factor receptor (Homo sapiens) (UniProt P00533); experiment: EGFR binders on small-molecule microarrays, primary screen, biochemical, small-molecule microarray, 635 nm fluorescence (AID 1104); conditions: EGFR binding, higher = more signal;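 also: score merges 667 nm emission intensity with spot signal to noise over triplicate slides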
[8] = target: Follistatin-related protein 3 (Homo sapiens) (UniProt O95633); experiment: FSTL3 binders on small-molecule microarrays, primary screen, biochemical, small-molecule microarray, 635 nm fluorescence (AID 1105); conditions: FSTL3 binding, higher = more signal;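 also: score merges emission near 667 nm and signal to noise per printed spot across three slides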
[9] = target: Dickkopf-related protein 1 (Homo sapiens) (UniProt O94907); experiment: DKK1 binders on small-molecule microarrays, primary screen, biochemical, small-molecule microarray, 635 nm fluorescence scan (AID 1106); conditions: DKK1 binding, higher = more signal;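 also: score merges emission near 667 nm with signal to noise over three replicate slides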
[10] = tested on: Inhibin beta A chain (activin A); experiment: INHBA (activin A) binders on microarrays, primary screen, biochemical, small-molecule microarray, 635 nm fluorescence scan (AID 1107); conditions: small-molecule microarray binding, higher = more signal;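 also: mouse activin A protein probed at 4.33 µg/mL on printed slides; score merges bound-protein fluorescence near 667 nm with spot signal-to-noise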
[11] = tested on: Human papillomavirus type 1a protein E7 (residues 44-93); experiment: HPV1a E7 fragment binders on microarrays, primary screen, biochemical, small-molecule microarray, residues 44-93, 635 nm fluorescence (AID 1108); conditions: small-molecule microarray binding, fluorescence 635 nm; higher = more signal;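 also: E7 fragment applied at 1 µg/mL in TBST for 1 h at 4 C; score combines spot fluorescence with its signal to noise ratio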
[12] = modulators of HCV replicon luciferase signal, primary screen, HCV replication inhibitor project, Huh7 cells, luciferase reporter (AID 1109); conditions: 48 h, higher = more signal;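 also: huh7 hepatoma cells harbouring a luciferase neomycin HCV replicon reporter; luciferase luminescence as measure of HCV replicon replication; test concentration not given here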
[13] = target: Left-right determination factor 2 (Homo sapiens) (UniProt O00292); experiment: LEFTY2 binders on small-molecule microarrays, primary screen, biochemical, small-molecule microarray, 635 nm fluorescence scan (AID 1110); conditions: LEFTY2 binding, higher = more signal
[14] = target: Calmodulin-1 (Homo sapiens) (UniProt P0DP23); experiment: CALM1 binders on microarrays, EGTA buffer, profiling panel, biochemical, small-molecule microarray, Cy5-labelled CALM1 (AID 1111); conditions: Cy5-CALM1 binding fluorescence, higher = more signal;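 also: labelled calmodulin applied in Tris saline Tween buffer holding calcium plus EGTA and DTT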
[15] = target: Calmodulin-1 (Homo sapiens) (UniProt P0DP23); experiment: calcium-bound CALM1 binders on microarrays, profiling panel, artefact control for SMM control-protein annotation, biochemical, small-molecule microarray, Cy5-labelled CALM1, plus calcium (AID 1112); conditions: Cy5-CALM1 binding fluorescence, higher = more signal;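 also: score merges spot fluorescence with signal to noise from triplicate slides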
[16] = small-molecule microarray binders of probe aWnt5a, primary screen, biochemical, biotinylated probe, 635/667 nm fluorescence (AID 1113); conditions: higher = more signal;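 also: score merges 667 nm fluorescence intensity with signal-to-noise per printed feature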
[17] = small-molecule microarray binders of probe aShh, primary screen, biochemical, biotinylated probe, 635/667 nm fluorescence (AID 1114); conditions: higher = more signal;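 also: probe is biotin-labelled aShh protein from a stem cell growth factor screen; measures binding of labelled protein to compounds printed on the slide; score merges feature fluorescence at 667 nm with signal-to-noise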
[18] = small-molecule microarray binders of probe aNog, primary screen, biochemical, biotinylated probe, 635/667 nm fluorescence (AID 1115); conditions: higher = more signal;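 also: probe is biotinylated aNog protein used at 0.15 µg/mL for 1 h at 4 C; z-score combines 667 nm fluorescence of each spot with its signal to noise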
[19] = target: Torsin-1A-interacting protein 1 (Homo sapiens) (UniProt Q5JTV8); experiment: LAP1 binders from COS7 cell lysate, primary screen, small-molecule microarray, 635/667 nm fluorescence (AID 1116); conditions: COS7-hLAP1 lysate binding, 635 nm fluorescence, higher = more signal
[20] = target: Alpha-bungarotoxin (Bungarus multicinctus) (UniProt P60615); experiment: alpha-bungarotoxin binders on microarray, profiling panel, artefact control for SMM control protein annotation, biochemical, small-molecule microarray, Alexa647 label, 635/667 nm fluorescence (AID 1117); conditions: alpha-BTX-A647 binding fluorescence, higher = more signal
Alpha-bungarotoxin (Bungarus multicinctus), sequence (P60615 whole entry, looked up): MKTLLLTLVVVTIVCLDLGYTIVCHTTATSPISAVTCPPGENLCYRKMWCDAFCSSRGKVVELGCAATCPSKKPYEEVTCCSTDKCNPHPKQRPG

Epidermal growth factor receptor (Homo sapiens), sequence (P00533 whole entry, looked up): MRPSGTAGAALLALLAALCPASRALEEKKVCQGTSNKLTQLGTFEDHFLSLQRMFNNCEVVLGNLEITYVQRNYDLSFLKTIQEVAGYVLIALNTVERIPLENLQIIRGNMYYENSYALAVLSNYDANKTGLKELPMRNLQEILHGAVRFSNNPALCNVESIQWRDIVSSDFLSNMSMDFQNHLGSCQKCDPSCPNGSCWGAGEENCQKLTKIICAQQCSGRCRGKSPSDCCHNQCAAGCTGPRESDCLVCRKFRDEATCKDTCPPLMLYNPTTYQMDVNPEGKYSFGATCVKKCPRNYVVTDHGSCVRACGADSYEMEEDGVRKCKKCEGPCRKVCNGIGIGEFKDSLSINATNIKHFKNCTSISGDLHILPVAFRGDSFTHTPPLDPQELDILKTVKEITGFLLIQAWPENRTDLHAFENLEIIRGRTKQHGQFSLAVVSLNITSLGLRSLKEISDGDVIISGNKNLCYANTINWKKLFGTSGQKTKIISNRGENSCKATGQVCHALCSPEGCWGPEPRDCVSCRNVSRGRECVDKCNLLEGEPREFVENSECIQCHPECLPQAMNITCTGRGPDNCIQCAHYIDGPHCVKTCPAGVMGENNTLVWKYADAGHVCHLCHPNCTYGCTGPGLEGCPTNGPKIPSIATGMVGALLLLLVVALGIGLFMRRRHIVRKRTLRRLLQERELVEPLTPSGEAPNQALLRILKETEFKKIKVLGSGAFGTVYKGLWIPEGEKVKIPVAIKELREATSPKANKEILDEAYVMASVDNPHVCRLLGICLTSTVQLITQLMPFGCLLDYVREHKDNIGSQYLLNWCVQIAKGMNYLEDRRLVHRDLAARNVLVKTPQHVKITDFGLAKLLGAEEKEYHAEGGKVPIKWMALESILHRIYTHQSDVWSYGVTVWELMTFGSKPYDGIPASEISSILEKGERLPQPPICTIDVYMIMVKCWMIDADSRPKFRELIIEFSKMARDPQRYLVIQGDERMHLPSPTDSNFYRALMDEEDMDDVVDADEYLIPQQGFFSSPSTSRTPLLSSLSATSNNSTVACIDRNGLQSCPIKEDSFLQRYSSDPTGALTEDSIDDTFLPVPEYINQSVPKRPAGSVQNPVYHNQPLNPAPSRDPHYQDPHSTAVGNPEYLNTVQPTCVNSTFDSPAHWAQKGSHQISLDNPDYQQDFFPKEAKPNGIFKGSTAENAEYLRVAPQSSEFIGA
Dickkopf-related protein 1 (Homo sapiens), sequence (O94907 whole entry, looked up): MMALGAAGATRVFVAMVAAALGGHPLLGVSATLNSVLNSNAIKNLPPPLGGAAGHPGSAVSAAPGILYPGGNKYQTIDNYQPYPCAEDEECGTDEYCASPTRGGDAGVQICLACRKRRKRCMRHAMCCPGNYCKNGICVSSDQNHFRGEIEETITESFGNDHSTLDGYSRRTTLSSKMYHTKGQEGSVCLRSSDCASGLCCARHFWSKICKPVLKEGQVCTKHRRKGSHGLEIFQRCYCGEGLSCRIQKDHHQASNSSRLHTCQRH
Left-right determination factor 2 (Homo sapiens), sequence (O00292 whole entry, looked up): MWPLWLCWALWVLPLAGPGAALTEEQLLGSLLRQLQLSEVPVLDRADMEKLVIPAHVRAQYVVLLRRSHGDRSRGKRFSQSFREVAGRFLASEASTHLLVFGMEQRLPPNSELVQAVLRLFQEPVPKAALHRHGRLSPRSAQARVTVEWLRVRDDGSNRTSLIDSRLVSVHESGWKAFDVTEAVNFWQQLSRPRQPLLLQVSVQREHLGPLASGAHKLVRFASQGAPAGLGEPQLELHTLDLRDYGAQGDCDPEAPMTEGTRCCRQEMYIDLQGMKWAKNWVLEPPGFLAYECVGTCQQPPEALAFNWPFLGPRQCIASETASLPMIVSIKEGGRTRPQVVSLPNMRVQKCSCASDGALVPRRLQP
Torsin-1A-interacting protein 1 (Homo sapiens), sequence (Q5JTV8 whole entry, looked up): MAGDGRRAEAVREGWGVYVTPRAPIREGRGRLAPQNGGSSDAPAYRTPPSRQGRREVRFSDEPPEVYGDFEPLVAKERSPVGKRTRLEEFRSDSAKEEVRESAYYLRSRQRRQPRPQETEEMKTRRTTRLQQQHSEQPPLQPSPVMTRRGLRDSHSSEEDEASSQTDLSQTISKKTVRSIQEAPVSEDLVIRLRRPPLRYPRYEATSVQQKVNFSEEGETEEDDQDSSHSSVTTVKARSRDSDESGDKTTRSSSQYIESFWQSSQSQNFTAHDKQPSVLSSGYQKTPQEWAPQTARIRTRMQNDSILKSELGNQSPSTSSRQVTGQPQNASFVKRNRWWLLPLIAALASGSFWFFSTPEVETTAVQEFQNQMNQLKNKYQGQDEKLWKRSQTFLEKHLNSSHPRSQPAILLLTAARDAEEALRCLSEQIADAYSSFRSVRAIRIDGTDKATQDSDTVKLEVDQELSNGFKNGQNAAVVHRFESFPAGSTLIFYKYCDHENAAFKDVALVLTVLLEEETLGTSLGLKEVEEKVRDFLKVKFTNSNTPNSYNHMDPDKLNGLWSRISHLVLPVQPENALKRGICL
Follistatin-related protein 3 (Homo sapiens), sequence (O95633 whole entry, looked up): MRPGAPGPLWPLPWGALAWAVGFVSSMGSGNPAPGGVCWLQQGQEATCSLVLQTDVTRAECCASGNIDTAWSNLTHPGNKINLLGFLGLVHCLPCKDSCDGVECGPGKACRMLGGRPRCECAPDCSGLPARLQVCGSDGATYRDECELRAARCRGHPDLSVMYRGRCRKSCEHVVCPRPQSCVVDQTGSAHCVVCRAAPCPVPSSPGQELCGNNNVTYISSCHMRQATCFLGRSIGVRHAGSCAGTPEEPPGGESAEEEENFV
Fibroblast growth factor 10 (Homo sapiens), sequence (O15520 whole entry, looked up): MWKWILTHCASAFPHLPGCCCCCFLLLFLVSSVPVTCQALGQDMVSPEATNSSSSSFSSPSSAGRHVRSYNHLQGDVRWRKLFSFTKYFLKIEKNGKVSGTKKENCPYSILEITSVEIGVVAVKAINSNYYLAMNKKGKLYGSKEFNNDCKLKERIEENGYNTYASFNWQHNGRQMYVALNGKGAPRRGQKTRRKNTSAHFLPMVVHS

Row | SMILES | composite z-score [1] | composite z-score [2] | composite z-score [3] | z-score [4] | composite z-score [5] | composite z-score [6] | composite z-score [7] | composite z-score [8] | composite z-score [9] | composite z-score [10] | composite z-score [11] | z-score [12] | composite z-score [13] | composite z-score [14] | composite z-score [15] | composite z-score [16] | composite z-score [17] | composite z-score [18] | composite z-score [19] | composite z-score [20]
1 | O=C(NC1CC1)[C@@H]1c2ccccc2C(=O)N(Cc2cc(F)cc(C(F)(F)F)c2)[C@H]1c1ccc(CO)cc1 | 1.62 | -0.284 | 0.447 | 0.191 (inactive) | -0.216 | 0.296 | -1.18 | -0.317 | -0.666 | -0.142 | 0.558 | -0.509 | -1.05 | -0.768 | -0.628 | -0.161 | -0.0709 | 0.0308 | 0.0706 | -0.405
2 | O=C(O)C1N=C(c2ccc(OCCCO)cc2)N(c2ccccc2)O1 (stereo not given) | 0.524 | 0.187 | 0.391 | -0.303 (inactive) | 1.22 | 0.472 | 0.327 | 0.285 | -0.0405 | 0.712 | 1.13 | -0.643 | 0.509 | 0.37 | -0.218 | -0.0478 | -0.0769 | -0.402 | 0.435 | 0.447
3 | CCCNC(=O)[C@@H]1c2ccccc2C(=O)N(Cc2ccccc2OC)[C@H]1c1ccc(CO)cc1 | 1.37 | 0.0051 | 0.4 | 0.233 (inactive) | 0.714 | 0.68 | 0.0755 | 0.995 | 0.216 | -0.258 | 1.46 | -1.12 | 0.146 | 1.07 | 0.485 | -0.0512 | -0.173 | 0.57 | 0.239 | 1.25
4 | O=C1C2C=CC(C(O)c3c(F)cccc3Cl)N(Nc3ccccc3F)C2C(=O)N1c1ccccc1 (stereo not given) | 0.537 | 0.923 | 1.09 | 1.4 (inactive) | 1.28 | 0.533 | -0.0195 | 0.551 | -0.62 | 0.87 | 1.43 | -0.665 | -0.165 | 1.24 | 0.265 | 0.0136 | 0.701 | 0.933 | 1.43 | 0.543
5 | CN(C)CCCCNC(=O)[C@@H]1C[C@@H]2C(=O)N[C@@H](CCCCN)C(=O)N2[C@@H]1c1ccc(O)cc1 | 1.09 | -0.0238 | 0.309 | -0.162 (inactive) | 0.41 | 1.07 | 0.606 | 0.463 | 1.26 | 0.684 | 0.0215 | -1.04 | 0.886 | 1.53 | -0.288 | 0.0725 | 0.213 | 0.654 | 0.677 | 1.36
6 | CCCCC(=C=CC[C@H](O)c1cccc(OCCO)c1)C[C@H](O)c1ccccn1 | 0.827 | -0.218 | -0.302 | -2.17 (inactive) | 0.453 | -0.364 | 0.0715 | 0.0048 | 0.296 | 0.434 | -0.146 | -1.05 | 0.258 | 0.481 | -0.784 | -0.0239 | -0.13 | -0.23 | 0.0971 | -0.0891
7 | CCCNC(=O)[C@@]1(Sc2ccc(C)cc2)CC(=O)N(Cc2ccccc2C(F)(F)F)[C@@H]1c1ccc(CO)cc1I | 1.53 | 0.277 | 0.726 | -1.6 (inactive) | 0.441 | 0.119 | -0.293 | 1.01 | 0.262 | 1.24 | 1.38 | -1.91 | -0.0375 | -0.214 | -0.611 | -0.0519 | 0.0639 | 0.134 | 0.332 | 1.62
8 | C=C(CCCC)/C(=C/C[C@@H](OC(C)=O)c1cccc(OCCO)c1)c1cnc2ccccc2c1 | 0.462 | -0.14 | 0.0854 | 1.17 (inactive) | 1 | -0.518 | 0.12 | 1.12 | 0.312 | 1.58 | 0.571 | -1.32 | 0.257 | -0.18 | -0.387 | -0.124 | -0.0709 | 0.123 | 0.314 | 1.07
9 | COCCOC(=O)N1C(=O)[C@@]2(c3cc(C#CC4=CCCCC4)ccc31)[C@H](c1ccc(OCCO)cc1)N1[C@H](c3ccccc3)[C@H](c3ccccc3)OC(=O)[C@H]1[C@@H]2C(=O)N1CCc2cc(OC)c(OC)cc2C1 | 0.774 | 0.645 | 0.538 | -0.992 (inactive) | 1.09 | 1.3 | 0.707 | 1.39 | 1.13 | 0.942 | 1.24 | -0.829 | 1 | 0.933 | 0.43 | 0.139 | 0.0611 | 0.121 | 1.71 | 0.595
10 | COc1ccc(NN2C(C(O)c3ccc(N(C)C)cc3)C=CC3C(=O)N(C4CCCCC4)C(=O)C32)cc1 (stereo not given) | 1.01 | 1.15 | 0.649 | -0.438 (inactive) | 0.635 | 1.3 | 0.322 | 0.659 | -0.28 | 0.814 | 1.42 | -0.581 | -0.146 | 1.21 | 0.651 | 0.351 | -0.0248 | 0.42 | 1.22 | 1.72
11 | CC(C)CNC(=O)[C@@]1(Cc2ccccc2I)c2ccccc2C(=O)N(Cc2ccccc2C(F)(F)F)[C@H]1c1ccc(CO)cc1 | -0.164 | 0.104 | 0.836 | 0.368 (inactive) | 0.122 | -0.95 | -1.17 | -0.978 | -0.822 | 0.598 | 0.476 | -0.908 | -1.3 | -0.512 | -0.157 | -0.176 | 1.98 | 0.978 | 0.146 | -0.124
12 | CCCCCN1CC=CC23O[C@@H]4C=CCOC(=O)[C@@H]4[C@H]2C(=O)N(C(C)CO)[C@@H]3C1=O (stereo not given in full) | 1.4 | -0.162 | 0.381 | 1.03 (inactive) | -0.571 | -0.831 | -1.44 | -1.25 | -0.693 | -0.469 | -0.967 | 1.01 | -1.39 | -0.0225 | -0.0583 | -0.176 | -0.0146 | 1.04 | -0.901 | -0.394
